Measurements published in PubChem BioAssay AID759 (NMMLSC, 2007).
The campaign covered roughly 190,000 compounds. About 270 (0.14%) were called active. Another 2% or so got no clear call; they are omitted.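 Rule for the calls: active = GTP binding activity at least 20% away from the 100% baseline, either lowered as inhibitor or raised as activator; inconclusive = flagged as likely green fluorescent, judged across all proteins in the well; inactive = the rest.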 Shown is part of a subset that was picked to be rich in actives.

What follows are compounds tested against GTPase HRas (Homo sapiens) (UniProt P01112) (assay: HRas wt fluorescent GTP binding changes, either direction – biochemical, wildtype, bead-based flow cytometry, multiplex, primary screen (AID 759;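 note: 0% = unlabeled GTP competition control and 100% = no-compound control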)). Conditions: GST-Ras wt beads, Bodipy-FL-GTP binding, at 10 µM, actives lie on both sides.
Chain of GTPase HRas (Homo sapiens) (P01112 whole entry, looked up): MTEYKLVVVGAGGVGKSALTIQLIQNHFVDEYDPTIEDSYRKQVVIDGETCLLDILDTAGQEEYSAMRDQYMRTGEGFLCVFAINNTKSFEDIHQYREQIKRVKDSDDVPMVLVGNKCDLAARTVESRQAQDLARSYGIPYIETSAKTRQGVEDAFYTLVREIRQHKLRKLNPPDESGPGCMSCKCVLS

GTP binding activity, inactive:
Cc1ccc(SCCC(=O)NCc2ccccn2)cc1 99%
CN1C(=O)/C(=N/OC(=O)c2ccccc2Br)c2ccccc21 91%
CNC(=O)C(=O)N/N=C/c1ccccn1 95%
Nn1c(SCC(=O)Nc2nccs2)nncc1=O 96%
Cc1[nH]c2ccccc2c1-c1ccc(Cl)nn1 96%
COC(=O)c1ccc(NC(=O)c2cc(Cl)ccc2OC)cc1 96%
c1csc(-c2nnc(COc3ccc4c(c3)OCO4)o2)c1 96%
C=C(C)C1CC=C(C)/C(=N/NC(=O)CCCNc2cccc(C)c2)C1 (centres undefined) 96%
COc1ccc(C(=O)NC(Cc2ccc(OC(=O)c3ccc(OC)cc3)cc2)C(=O)O)cc1 (centres undefined) 90%
Nc1ncnc(Nc2cccc(Cl)c2Cl)n1 97%
O=C1CCC/C(=N\NC(=O)NC2CCCCC2)C1 97%
C=CCN(CC=C)S(=O)(=O)c1ccc(C(=O)Nc2sc3c(c2C(N)=O)CCCCC3)cc1 103%
COc1ccc(S(=O)(=O)Nc2cccnc2)c(Cl)c1Cl 93%
O=C1CC(c2c(F)cccc2Cl)C(n2cncn2)C(O)=C1C1NCCc2ccccc21 (centres undefined) 94%
CC(=O)N(CN1C(=O)C2C3C=CC(C3)C2C1=O)c1cccc(Cl)c1 (centres undefined) 93%
CCOCC(=O)Nc1ncc(S(=O)(=O)c2ccc([N+](=O)[O-])cc2)s1 91%
CCOc1ccc(NS(=O)(=O)c2cc(C)c(C)cc2C)cc1 98%
CNC(=S)NNC(=O)c1cccn(Cc2ccccc2)c1=O 97%
COc1cc(C(=O)N[C@@H](C)C(=O)NCc2ccco2)cc(OC)c1OC 98%
COc1ccc(NC(=O)COC(=O)c2ccncc2)c(OC)c1 97%
CN1CCN(CCCCOc2ccccc2-c2ccccc2)CC1 99%
O=C(COC(=O)c1cnc(Cl)c(Cl)c1)NCc1ccco1 97%
Cn1c(-c2ccc(F)cc2)cnc1SCC(=O)NNC(=O)Cc1ccccc1 99%
CSc1ncccc1C(=O)NC1CCCCCC1 98%
Cc1nn(CC#N)c(=O)n1N(C)c1ncc(C(F)(F)F)cc1Cl 99%
O=C(O)/C=C/c1cn(-c2ccccc2)nc1-c1cccs1 92%
O=C(CNCc1ccc(Cl)cc1)Nc1cccc(C(=O)O)c1 95%
COCCCNC(=S)N1CCCC(c2nc3cc(C)c(C)cc3[nH]2)C1 (centres undefined) 95%
Oc1cccc2ccc(/C=C/c3ccc(Br)s3)nc12 100%
CCC(=O)/C(=C(/O)c1ccccc1)c1nc2ccccc2[nH]1 98%
CCCSc1nc2[nH]ncc2c(=O)[nH]1 101%
CC/C(Cc1ccccc1)=N/NC(=O)CCn1nnc2ccccc21 101%
CCCN(CC(=O)Nc1ccc(C(N)=O)cc1)CC(=O)Nc1ccccc1C 96%
O=C(CCN1C(=O)c2ccncc2C1=O)Nc1cc(F)ccc1F 92%
Cc1cc(OC(=O)c2ccccc2Cl)ccc1N1C(=O)CCC1=O 97%
Cc1sc2c(c1C)c(=O)n(-c1ccccc1)c(=O)n2CC(=O)NCC1CCCO1 (centres undefined) 98%
CCn1c(SCc2cc(=O)n3ccsc3n2)nc2ccccc21 102%
COc1ccc(OCC(=O)NNC(=O)c2cccc(C)c2)cc1 97%
CN(C(=O)CSc1nncc2ccccc12)C1CCCCC1 96%
CCc1ccc(CN2C(=O)c3ccccc3C2C(=O)NCC2CCCO2)cc1 (centres undefined) 96%
CC(C)OCCCNC(=S)N1CCC(C(=O)c2ccc3c(c2)OCCO3)CC1 95%
CNC(=O)NC(=O)CSc1nnc(-c2ccc(F)cc2)n1CC1CCCO1 (centres undefined) 97%
O=C(Nc1ccccc1F)c1ccccc1-c1ccc(C(F)(F)F)cc1 104%
CCOC(=O)c1c(-c2cccc(N)c2)cn2ccccc12 99%
O=C(NCc1nnc(SCC(=O)N2CCC(Cc3ccccc3)CC2)o1)c1ccco1 98%
C=CCNC(=O)CC12CC3CC(C1)CC(CC(=O)NCC=C)(C3)C2 99%
O=C(CC1C(=O)NCCN1CC(c1ccccc1)c1ccccc1)NCCc1cn[nH]c1 (centres undefined) 99%
CC(=O)Nc1ccc(S(=O)(=O)Oc2ccc(/C=N/N=C3/NC(=O)C(CC(=O)O)S3)cc2)cc1 (centres undefined) 92%
Cc1ccc2c(Cl)c(C(=O)Nc3nn[nH]n3)sc2c1 100%
O=C(CN1CCN(S(=O)(=O)/C=C/c2ccccc2)CC1)Nc1ccc(N2CCOCC2)cc1 99%
COc1ccc(NC(=O)c2c(SC)nsc2SC)cc1 101%
COCCN(CCOC)S(=O)(=O)c1ccc(C(=O)Nc2nc3c(s2)CCc2ccccc2-3)cc1 104%
CC1(C)CC(=O)C(CC(=O)N2CCC(Cc3ccccc3)CC2)C(=O)C1 96%
CCOC(=O)c1cc2c(=O)[nH]c(C(Cl)(Cl)Cl)nc2o1 100%
Cc1c(Cc2ccccc2)c(=O)oc2cc(OCC(N)=O)ccc12 93%
FC(F)(F)c1cccc(Cc2noc(CN3CCC(N4CCCCC4)CC3)n2)c1 104%
Cc1cccc(C)c1N1CCN(S(=O)(=O)N2CCCCC2)CC1 96%
CC(CC(=O)O)CC(=O)NNC(=O)c1cccc(Br)c1 (centres undefined) 95%
COc1ccc(O)c(C(=O)c2cnc3c(c2)c(-c2ccc(F)cc2)c(C#N)c(=O)n3C)c1 95%
NC(=O)COc1ccc(C23CC4CC(CC(C4)C2)C3)cc1 95%
Cc1cc(/C=N/NC(N)=O)c(C)n1C1CCCCC1 100%
Cc1ccc(NC(=S)NC(=O)c2ccc(-c3ccccc3)cc2)c(C)c1 100%
O=S(=O)(Nc1ncccn1)c1ccc(NS(=O)(=O)c2cccc(Cl)c2Cl)cc1 96%
Cc1cc(OC(=O)c2ccccc2)c([N+](=O)[O-])c(=O)[nH]1 101%
C/C=N/NC(=O)CCCC(=O)N/N=C/C 103%
CCc1ccc(NC(=O)C(=O)N/N=C(\C)CC(=O)NCCOC)cc1 96%
COc1ccc(N2CCN(CCCNC(=O)C3CCN(S(=O)(=O)N4CCOCC4)CC3)CC2)cc1 96%
CC(=O)Nc1ccc(NC(=O)COc2ccc(S(=O)(=O)NC(C)c3ccccc3)cc2)cc1 (centres undefined) 114%
Cc1cccc(-n2c(Cc3cc(=O)[nH]c(=O)[nH]3)nnc2SCC(=O)Nc2cccc(C(F)(F)F)c2)c1 102%
COc1ccc(C(=O)NC(=S)Nc2ccc(Cl)cn2)cc1OC 99%
O=C(CCN1CCCCC1)N=Nc1c(O)[nH]c2ccccc12 98%
O=C1CN(C(=O)CN2C(=O)NC3(CCCCC3)C2=O)c2ccccc2N1 98%
O=C(c1ccncc1)c1ccc([N+](=O)[O-])cc1 94%
O=C(Nc1ccc(N2CCOCC2)cc1)c1ccc2c(c1)OCO2 99%
COc1cc(/C=C2/C(=O)ON=C2C)ccc1OCc1cccc(F)c1 91%
Cc1cc2nc(C(F)(F)F)cc(-c3cccs3)n2n1 90%
CCCCn1c(N)c(N(CC)C(=O)/C=C/c2ccco2)c(=O)[nH]c1=O 99%
Cc1noc(C)c1COc1cccc(C(=O)Nc2cccnc2)c1 97%
CCSc1sc(CC)cc1C=O 97%
CCC(C)NC(=O)Cn1nc(C(F)(F)F)c2c1CCC2 (centres undefined) 100%
COc1cc(N/C=C2\CC(=O)NC(C)=C2C#N)cc(OC)c1OC 102%
COc1ccccc1NC(=O)COC(=O)Cc1ccc(S(=O)(=O)N2CCCCC2)s1 98%
CN(Cc1cc2cc(F)ccc2[nH]1)Cc1nc(-c2cnccn2)no1 98%
COC(=O)c1nc(NC(=O)c2ccc(F)cc2)n[nH]1 98%
NC(=O)c1ccccc1NC(=O)c1ccccc1F 101%
CCOC(=O)c1sc(NC(=O)c2cc(S(=O)(=O)N3CCOCC3)ccc2C)nc1C 100%
O=C(Nc1ccc(-c2ccc3nncn3n2)cc1)C1CCCCC1 99%
Cc1cc(C)cc(NC(=O)N2CCCCCCC2)c1 100%
CCN(CC)c1ccc2c(Nc3ccccc3)c(C=O)c(=O)oc2c1 93%
Cc1nc(CN2CCN(C(=O)CCc3nnc(Cc4c[nH]c5ccccc45)o3)CC2)cs1 95%
CCOC(=O)c1ccc(N/C(=N/S(=O)(=O)c2ccccc2)c2ccccc2)cc1 97%
CCCCn1nc(C(=O)Nc2ccc(S(=O)(=O)Nc3ncccn3)cc2)c2ccccc2c1=O 98%

GTP binding activity, active:
O=C(OCC1O[C@@H](OC(=O)c2cc(O)c(O)c(O)c2)[C@@H](OC(=O)c2cc(O)c(O)c(O)c2)[C@@H](OC(=O)c2cc(O)c(O)c(O)c2)[C@@H]1OC(=O)c1cc(O)c(O)c(O)c1)c1cc(O)c(O)c(O)c1 (some centres undefined) 79%
C=CCN(CC=C)S(=O)(=O)c1ccc(C(=O)Nc2nc3c(s2)CCc2ccccc2-3)cc1 32%
COc1ccc(/C=N/Nc2ncnc3sc4c(c23)CCCC4)cc1O 71%
Cc1ccc(Nc2c(F)c(F)c(F)c(F)c2C(=O)O)c(C)c1 124% [activator]
O=C(Nc1ccccc1F)c1ccccc1-c1ccccc1 76%
COc1ccc(S(=O)(=O)N2CCOCC2)cc1C(=O)Nc1nc2ccccc2s1 75%
O=c1/c(=C/c2ccc(CNS(=O)(=O)c3ccccc3)o2)sc2n1CCN=2 78%
